Results on five molecules are retold here after PubChem BioAssay.

Inconclusive results are not listed. The source made the active and inactive calls. Unless noted, no stated cut-off is given here; in the data, active means response above about 15%; inactive means the rest.

The nature of assay [1]: yeast TOR pathway RPL19A-GFP modulators, primary screen, cell-based, S. cerevisiae, multiplex flow cytometry (AID 1862; in the data active means percent of DMSO control GFP below about 86%;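 further: lower values mimic rapamycin by blocking the RPL19A rise seen in DMSO cells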). The conditions noted are these: S. cerevisiae RPL19A-GFP strain, flow cytometry fluorescence, 3 h; at 10 µM; stronger effect = lower value.
Assay [2] in a line: modulators of MEP2-GFP levels in yeast, primary screen, S. cerevisiae, multiplex flow cytometry (AID 1867;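 active means GFP response, as percent of the DMSO control, above the screen-wide mean plus 3 SD, about 139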;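 further: median GFP channel fluorescence of barcode-gated MEP2-GFP cells measured by flow cytometry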). The conditions noted are these: S. cerevisiae MEP2-GFP strain, 3 h, at 10 µM, stronger effect = higher value, 100% means same as DMSO wells. For orientation: A flow cytometer gives signals particle by particle.
Assay [3] in a line: modulators of CIT2-GFP expression in yeast, primary screen, S. cerevisiae, GFP fusion, multiplex flow cytometry (AID 1870;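 active means percent response above a set limit, the screen-wide mean plus 3 SD, cut at about 130% in these data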;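 further: barcoded CIT2-GFP strain pooled with four other GFP strains with rapamycin as positive control; median GFP fluorescence per well over plate mean of DMSO wells so 100% = DMSO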). Particulars: 3 h, at 10 µM, stronger effect = higher value.
The nature of assay [4]: modulators of LAP4-GFP expression in yeast, primary screen, S. cerevisiae, multiplex flow cytometry (AID 1873;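 active means GFP signal, as percent of the solvent control, above the screen mean plus 3 SD, about 149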). Particulars: 3 h, at 10 µM, stronger effect = higher value.
The nature of assay [5]: modulators of AGP1-GFP expression in yeast TOR pathway, primary screen, cell-based, multiplex flow cytometry, S. cerevisiae (AID 1887;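 active means GFP signal above the screen-wide mean plus 3 SD, that is over about 124.5% of the solvent control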;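 further: AGP1-GFP fusion strain of S. cerevisiae within a five-strain barcoded multiplex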). Particulars: 3 h, at 10 µM, stronger effect = higher value.
The nature of assay [6]: inhibitors of CD8+ T cell-vesicle binding, pilot screen, LFA-1/ICAM-1 modulator project, MLPCN validation set, flow cytometry (AID 2523;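 active means response below a set limit, under 55% cells CD8-positive and vesicle-bound, and CD8 cells' 90th-percentile brightness under 279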;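 on vesicle binding response: mean PE anti-B7-1 fluorescence of CD8+ cells relative to row control; 100% = QL9-loaded vesicles with DMSO vehicle in the same plate row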). The conditions noted are these: 2C mouse CD8+ T cells, at 7 µM, stronger effect = lower value; double positive events: measured here: CD8+/vesicle+ event percentage.
The target of assay [7] is Integrin beta-1 (Homo sapiens) + Integrin alpha-4 (Homo sapiens) (UniProt P13612+P05556). Briefly: inhibition of HUTS-21 binding to VLA-4, pilot screen, VLA-4 allosteric modulator project, U937 cells, HUTS-21 mAb, flow cytometry, validation set (AID 2674;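 active means inhibition above 50%, about 3 SD of the validation set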;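 further: antibody binding induced by the VLA-4 ligand LDV present at three times its Kd; 0% = LDV ligand with antibody and no compound and 100% = antibody without LDV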). Particulars: HUTS-21 LIBS mAb binding, at 6.7 µM, stronger effect = higher value, binding induced by LDV ligand.
Chain of Integrin beta-1 (Homo sapiens) + Integrin alpha-4 (Homo sapiens) (P05556 whole entry, looked up): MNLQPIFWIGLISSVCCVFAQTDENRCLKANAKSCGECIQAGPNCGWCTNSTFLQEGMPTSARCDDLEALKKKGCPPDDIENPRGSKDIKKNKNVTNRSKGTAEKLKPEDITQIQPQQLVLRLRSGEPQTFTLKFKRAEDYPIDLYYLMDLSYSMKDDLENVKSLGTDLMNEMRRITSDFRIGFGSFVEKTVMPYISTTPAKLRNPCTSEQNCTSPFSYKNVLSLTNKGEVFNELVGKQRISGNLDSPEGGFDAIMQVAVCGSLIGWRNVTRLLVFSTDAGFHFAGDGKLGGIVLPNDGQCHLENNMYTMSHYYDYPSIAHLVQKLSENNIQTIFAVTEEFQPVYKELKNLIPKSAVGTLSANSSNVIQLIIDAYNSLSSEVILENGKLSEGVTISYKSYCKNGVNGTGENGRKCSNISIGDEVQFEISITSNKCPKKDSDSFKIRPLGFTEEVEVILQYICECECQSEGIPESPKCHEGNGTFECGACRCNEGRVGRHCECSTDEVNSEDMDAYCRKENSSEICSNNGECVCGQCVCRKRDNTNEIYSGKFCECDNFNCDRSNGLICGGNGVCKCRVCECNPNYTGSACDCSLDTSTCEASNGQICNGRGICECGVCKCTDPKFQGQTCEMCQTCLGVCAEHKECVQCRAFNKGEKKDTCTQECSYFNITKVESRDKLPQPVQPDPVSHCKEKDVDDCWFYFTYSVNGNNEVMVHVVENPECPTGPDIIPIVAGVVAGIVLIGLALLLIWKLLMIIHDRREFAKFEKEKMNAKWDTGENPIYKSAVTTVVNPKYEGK
Chain of Integrin beta-1 (Homo sapiens) + Integrin alpha-4 (Homo sapiens) (P13612 whole entry, looked up): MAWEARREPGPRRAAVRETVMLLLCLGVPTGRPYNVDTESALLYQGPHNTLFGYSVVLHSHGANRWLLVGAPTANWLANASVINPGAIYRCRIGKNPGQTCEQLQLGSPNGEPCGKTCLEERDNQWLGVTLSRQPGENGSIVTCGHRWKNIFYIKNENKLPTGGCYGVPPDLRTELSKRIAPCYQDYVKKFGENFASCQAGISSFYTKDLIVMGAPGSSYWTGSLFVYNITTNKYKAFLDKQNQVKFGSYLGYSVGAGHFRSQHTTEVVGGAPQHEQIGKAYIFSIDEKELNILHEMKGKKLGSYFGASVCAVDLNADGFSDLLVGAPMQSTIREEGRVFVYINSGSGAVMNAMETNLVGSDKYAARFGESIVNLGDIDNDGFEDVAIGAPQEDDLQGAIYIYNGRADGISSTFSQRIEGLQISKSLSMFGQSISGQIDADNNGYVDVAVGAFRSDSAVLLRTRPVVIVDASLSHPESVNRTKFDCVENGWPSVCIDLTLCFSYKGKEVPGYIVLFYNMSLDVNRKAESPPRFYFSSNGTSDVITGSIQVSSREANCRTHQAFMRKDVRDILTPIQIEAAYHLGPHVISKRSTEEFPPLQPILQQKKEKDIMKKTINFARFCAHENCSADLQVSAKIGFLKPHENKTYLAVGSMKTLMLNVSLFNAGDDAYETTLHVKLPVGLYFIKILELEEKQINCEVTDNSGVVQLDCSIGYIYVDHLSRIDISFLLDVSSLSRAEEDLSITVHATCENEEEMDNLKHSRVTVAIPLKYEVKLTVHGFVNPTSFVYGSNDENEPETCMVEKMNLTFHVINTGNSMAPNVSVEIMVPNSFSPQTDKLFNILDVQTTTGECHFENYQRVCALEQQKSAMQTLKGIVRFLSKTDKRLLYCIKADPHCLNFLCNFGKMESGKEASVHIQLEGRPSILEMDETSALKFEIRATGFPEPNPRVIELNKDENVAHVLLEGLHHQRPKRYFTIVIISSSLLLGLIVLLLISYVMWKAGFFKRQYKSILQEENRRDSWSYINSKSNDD
Assay [8] is described as follows: superoxide lowering in aged yeast cells, pilot screen, validation compound set (AID 2706;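 active means superoxide response below 65% of plate, a cut near 3 SD across the whole screen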;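 further: yeast exposed to compound for one week at 30 degrees C before staining; 100% = mean of all compound wells on the same plate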). Particulars: S. cerevisiae aging, superoxide DHE fluorescence; at 10 µM; stronger effect = lower value.
Assay [9] addresses Beta-adrenergic receptor kinase 1 (Homo sapiens) (UniProt P25098). Briefly: GRK2 binders displacing RNA aptamer, biochemical, validation, human GRK2, bead flow cytometry (AID 488806;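 active means aptamer binding inhibition above 30%, about 3 SD of noise from non-fluorescent compounds; inactive means inhibition at or below 30%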). The conditions noted are these: bead-bound GRK2, FAM-aptamer displacement, at 10 µM, stronger effect = higher value.
Assay [10] addresses Beta-2 adrenergic receptor (Homo sapiens) (UniProt P07550). Description: beta2AR agonists driving receptor internalization, pilot screen, cell-based, FAP fluorogen, flow cytometry, validation set (AID 504459;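 active means percent response above 42, roughly 3 SD of non-fluorescent test compounds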;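 further: agonist-driven loss of surface beta2AR via internalization measured by FAP dye flow cytometry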). The conditions noted are these: Am2.2-beta2AR cells, FAP surface receptor flow cytometry; at 10 µM; stronger effect = higher value.
The target of assay [11] is AP-2 complex subunit beta (Homo sapiens) (UniProt P63010). Description: inhibitors of arrestin peptide binding to AP2, pilot screen, biochemical, validation set, GST-AP2 beads, flow cytometry (AID 504541;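 active means inhibition above 54%, about 3 SD of non-fluorescent compounds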;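 further: AP2 carries R879A mutation and is captured from E. coli lysate; bead-bound FITC arrestin peptide fluorescence measuring arrestin peptide binding to AP2; 0% = DMSO wells and 100% = excess unlabeled arrestin peptide control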). Particulars: FITC arrestin peptide, at 10 µM, stronger effect = higher value, AP2 beta2 appendage fragment, R879A mutant.
Chain of AP-2 complex subunit beta (Homo sapiens) (P63010 whole entry, looked up, the tested form may be a part, one chain of several): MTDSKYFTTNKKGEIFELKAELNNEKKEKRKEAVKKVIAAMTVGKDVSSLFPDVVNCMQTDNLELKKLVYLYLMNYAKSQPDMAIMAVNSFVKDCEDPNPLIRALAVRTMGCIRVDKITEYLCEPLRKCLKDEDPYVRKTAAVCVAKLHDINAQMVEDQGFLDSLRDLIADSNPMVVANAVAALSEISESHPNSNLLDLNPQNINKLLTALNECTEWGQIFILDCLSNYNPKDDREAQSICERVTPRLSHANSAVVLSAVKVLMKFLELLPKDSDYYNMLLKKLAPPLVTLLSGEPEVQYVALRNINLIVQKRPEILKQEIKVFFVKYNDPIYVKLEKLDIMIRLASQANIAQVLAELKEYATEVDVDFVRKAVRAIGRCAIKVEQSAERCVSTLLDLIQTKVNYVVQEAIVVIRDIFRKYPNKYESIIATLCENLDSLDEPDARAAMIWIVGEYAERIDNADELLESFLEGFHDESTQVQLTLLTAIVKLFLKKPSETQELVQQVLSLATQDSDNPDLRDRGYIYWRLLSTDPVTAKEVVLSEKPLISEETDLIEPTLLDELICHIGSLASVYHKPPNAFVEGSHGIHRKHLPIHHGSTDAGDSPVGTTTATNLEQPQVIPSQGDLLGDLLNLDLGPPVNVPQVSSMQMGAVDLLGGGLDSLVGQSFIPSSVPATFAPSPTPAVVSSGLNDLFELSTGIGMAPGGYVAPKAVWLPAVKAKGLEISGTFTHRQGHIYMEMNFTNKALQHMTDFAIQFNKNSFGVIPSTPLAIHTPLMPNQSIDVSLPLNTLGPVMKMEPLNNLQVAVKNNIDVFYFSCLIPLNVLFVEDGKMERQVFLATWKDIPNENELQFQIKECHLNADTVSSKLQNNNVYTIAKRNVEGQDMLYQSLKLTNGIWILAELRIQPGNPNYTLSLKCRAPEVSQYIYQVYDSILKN
The nature of assay [12]: yeast V-ATPase proton transport modulators, S. cerevisiae, pHLuorin, HTS validation (AID 504600).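 Further: plate controls were DMSO for no effect and reference compound for full effect.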 Particulars: S. cerevisiae pHLuorin cytosolic pH, at 10 µM, stronger effect = higher value.
Assay [13] has as its system anti-desmoglein-3 scFv antibody binding to human DSG3. Description: inhibitors of anti-DSG3 scFv binding to DSG3, pilot screen, biochemical, validation compound set, bead-based, flow cytometry (AID 588368;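 active means binding below the plate cutoff, the plate median minus 3 SD, with a reading above zero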;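 further: signal is the median channel fluorescence of bead-bound GFP antibody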). The conditions noted are these: Protein G beads, DSG3-Fc, scFv-GFP binding, at 10 µM, stronger effect = lower value.
A short description of assay [14]: inhibitors of fungal efflux pumps CDR1, CDR2, MDR1, pilot screen, validation compound set, multiplex, phenotypic (AID 588506;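 active means efflux inhibition above 0.42, the validation set average plus 4 SD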;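 further: Nile Red retained in cells so higher fluorescence means more efflux inhibition; 0 = negative control wells and 1 = enniatin B 25 µM full block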). The conditions noted are these: S. cerevisiae pump-expressing triplex, Nile Red efflux flow cytometry; at 10 µM; stronger effect = higher value; the pumps come from Candida albicans.
Assay [15] has as its target ATP-binding cassette sub-family B member 6 (Homo sapiens) (UniProt Q9NP58). Briefly: ABCB6 transporter inhibitors, pilot screen, K562-ABCB6 cells, flow cytometry, validation set (AID 588550;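 active means inhibition above the screen-wide mean plus 3 SD, about 51%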;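 further: 0% = DMSO wells and 100% = benzethonium chloride 70 µM positive control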). Particulars: K562-ABCB6 porphyrin accumulation, 1 h, at 10 µM, stronger effect = higher value.
The nature of assay [16]: promoters of myeloid differentiation in arrested cells, primary screen, cell-based, GFP/MAC1 double positive, flow cytometry, validation set (AID 588685;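 active means differentiation response of at least 50%, scaled between solvent and reference control, from cells with both markers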;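 further: compound exposure lasts four days before antibody staining and flow analysis; 0% = DMSO wells and 100% = 5 µM fulvestrant positive control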). Particulars: ER-HoxA9 marrow cells, stronger effect = higher value, normalized: vehicle 0, fulvestrant 100.

Chain of ATP-binding cassette sub-family B member 6 (Homo sapiens) (Q9NP58 whole entry, looked up): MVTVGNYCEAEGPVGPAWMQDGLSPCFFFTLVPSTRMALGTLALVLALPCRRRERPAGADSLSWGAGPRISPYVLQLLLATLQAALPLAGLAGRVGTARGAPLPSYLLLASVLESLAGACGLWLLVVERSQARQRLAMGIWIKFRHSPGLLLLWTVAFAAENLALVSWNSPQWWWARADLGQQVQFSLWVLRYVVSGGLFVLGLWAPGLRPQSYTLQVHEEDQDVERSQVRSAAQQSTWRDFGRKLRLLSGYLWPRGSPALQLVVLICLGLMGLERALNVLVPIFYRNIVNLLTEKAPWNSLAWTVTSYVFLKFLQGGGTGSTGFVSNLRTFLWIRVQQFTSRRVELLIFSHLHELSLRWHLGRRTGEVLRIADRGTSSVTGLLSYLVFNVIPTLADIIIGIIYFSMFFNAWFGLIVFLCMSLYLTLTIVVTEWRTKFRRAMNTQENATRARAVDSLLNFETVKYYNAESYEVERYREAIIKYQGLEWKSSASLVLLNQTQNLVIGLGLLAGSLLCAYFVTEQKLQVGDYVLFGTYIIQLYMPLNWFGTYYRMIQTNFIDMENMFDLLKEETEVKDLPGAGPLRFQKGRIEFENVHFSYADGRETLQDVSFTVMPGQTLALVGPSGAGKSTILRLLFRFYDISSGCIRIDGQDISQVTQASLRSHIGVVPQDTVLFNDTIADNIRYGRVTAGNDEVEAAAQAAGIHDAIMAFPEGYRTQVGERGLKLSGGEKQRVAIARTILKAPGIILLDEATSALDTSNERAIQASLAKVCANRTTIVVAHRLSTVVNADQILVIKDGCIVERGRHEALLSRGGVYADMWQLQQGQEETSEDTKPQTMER
Chain of Beta-adrenergic receptor kinase 1 (Homo sapiens) (P25098 whole entry, looked up): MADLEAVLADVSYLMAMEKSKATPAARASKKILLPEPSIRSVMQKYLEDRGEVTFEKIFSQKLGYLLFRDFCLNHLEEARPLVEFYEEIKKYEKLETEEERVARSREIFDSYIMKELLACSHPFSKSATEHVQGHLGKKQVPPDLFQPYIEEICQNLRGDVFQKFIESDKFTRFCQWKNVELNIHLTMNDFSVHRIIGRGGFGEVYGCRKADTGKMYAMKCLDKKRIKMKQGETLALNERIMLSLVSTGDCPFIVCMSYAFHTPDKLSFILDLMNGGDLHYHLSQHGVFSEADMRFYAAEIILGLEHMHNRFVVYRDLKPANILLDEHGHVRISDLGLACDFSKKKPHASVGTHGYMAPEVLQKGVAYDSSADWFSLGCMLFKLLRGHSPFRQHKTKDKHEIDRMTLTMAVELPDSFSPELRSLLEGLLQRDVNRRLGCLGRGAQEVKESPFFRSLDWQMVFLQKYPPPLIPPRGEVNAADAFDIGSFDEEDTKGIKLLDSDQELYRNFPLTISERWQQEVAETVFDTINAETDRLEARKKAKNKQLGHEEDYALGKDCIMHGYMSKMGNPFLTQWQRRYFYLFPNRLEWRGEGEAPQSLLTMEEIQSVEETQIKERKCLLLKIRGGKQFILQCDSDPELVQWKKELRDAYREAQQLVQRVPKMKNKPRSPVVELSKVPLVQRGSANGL
Chain of Beta-2 adrenergic receptor (Homo sapiens) (P07550 whole entry, looked up): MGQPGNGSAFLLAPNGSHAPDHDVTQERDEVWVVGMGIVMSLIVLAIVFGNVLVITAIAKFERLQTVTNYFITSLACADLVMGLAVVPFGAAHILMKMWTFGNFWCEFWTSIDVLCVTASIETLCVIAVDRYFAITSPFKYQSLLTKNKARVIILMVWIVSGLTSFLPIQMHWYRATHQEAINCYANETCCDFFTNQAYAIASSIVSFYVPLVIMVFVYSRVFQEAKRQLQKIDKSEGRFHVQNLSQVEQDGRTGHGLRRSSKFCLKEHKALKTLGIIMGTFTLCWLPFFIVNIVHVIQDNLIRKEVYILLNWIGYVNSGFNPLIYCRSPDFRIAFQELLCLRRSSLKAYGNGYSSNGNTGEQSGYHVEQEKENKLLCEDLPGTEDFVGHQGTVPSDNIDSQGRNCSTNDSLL

In the case of `CC(=O)[C@@H]1[C@@H](C(=O)c2ccc(C)cc2)[C@]2(C(=O)Nc3ccccc32)[C@H]2C=Cc3cc(F)ccc3N12`, the percent of DMSO control GFP in assay [1] was 97.4% (inactive). The GFP response vs DMSO in [2] was 102% (inactive); in assay [4], 117% (inactive). The percent response of DMSO control in [3] was 90.1% (inactive). For the same molecule, in [5], the GFP response, % of DMSO is 100% (inactive). The same molecule registered a double positive events in assay [6] of 61.3%. Also, the vesicle binding response in assay [6] was 161% (inactive). The inhibition (in general, the relative decrease from the control value, in per cent) in assay [7] was -119% (inactive); in assay [11], 4.08% (inactive); in [15] it was 2% (inactive). The superoxide response (% of plate) in assay [8] was 112% (inactive). In addition, in assay [9], the aptamer binding inhibition is 4% (inactive). The response in assay [10] was 40.7% (inactive); in assay [12], -5.02% (inactive). For the same molecule, the binding (% of control) in assay [13] is 98.9% (inactive). Further, in [14], the efflux inhibition (fraction of control) is -0.03 (inactive). The differentiation response in [16] is 8.8% (inactive).

With `CC(C)Oc1ccc(C2CC(=O)N(c3ccc(C(=O)O)cc3)C2=O)cc1` (stereo not given), the percent of DMSO control GFP in assay [1] was 98.1% (inactive). Further, the GFP response vs DMSO in assay [2] is 97.6% (inactive); in [4], 137% (inactive). Further, the percent response of DMSO control in assay [3] is 105% (inactive). Moreover, the GFP response, % of DMSO in assay [5] is 122% (inactive). Moreover, the double positive events in assay [6] was determined as 57.7%. Moreover, the vesicle binding response in [6] was 178% (inactive). In addition, the inhibition is 3.14% (inactive) in assay [7], -15% (inactive) in assay [11] and -1% (inactive) in [15]. For the same molecule, in assay [8], the superoxide response (% of plate) was 135% (inactive). Moreover, the aptamer binding inhibition in assay [9] was -4% (inactive). Moreover, the response in assay [10] is -19.8% (inactive); in [12], -1.38% (inactive). Also, the binding (% of control) in assay [13] is 105% (inactive). In [14], the efflux inhibition (fraction of control) was -0.04 (inactive). Besides, the differentiation response in assay [16] is -9.91% (inactive).

Take `CSCC[C@H](NC(=O)Nc1ccc(C)cc1C)C(=O)O`: in [1], the percent of DMSO control GFP is 99.3% (inactive). The GFP response vs DMSO was 103% (inactive) in assay [2] and 95.7% (inactive) in [4]. In assay [3], the percent response of DMSO control was 99.6% (inactive). The GFP response, % of DMSO in assay [5] is 96.5% (inactive). The double positive events in assay [6] worked out at 56.7%. Also, the vesicle binding response in assay [6] was 178% (inactive). The figures for the inhibition in assay [7], in assay [11] and in [15] were 3.67% (inactive), 6.83% (inactive) and 7% (inactive), respectively. For the same molecule, in [8], the superoxide response (% of plate) was 101% (inactive). For the same molecule, in assay [9], the aptamer binding inhibition is 6% (inactive). In addition, the response in assay [10] was 3.91% (inactive); in [12], -0.26% (inactive). For the same molecule, the binding (% of control) in assay [13] was 94.5% (inactive). The efflux inhibition (fraction of control) in [14] is -0.17 (inactive). For the same molecule, the differentiation response in assay [16] was -7.2% (inactive).

For the molecule `Cc1ccc([N+](=O)[O-])cc1NC1OC(CO)C(O)C1O` (stereo not given), the percent of DMSO control GFP in [1] is 102% (inactive). Besides, the GFP response vs DMSO in [2] is 105% (inactive); in assay [4], 120% (inactive). The percent response of DMSO control in assay [3] is 104% (inactive). In addition, in assay [5], the GFP response, % of DMSO was 109% (inactive). Further, in assay [6], the double positive events amounted to 56.8%. In addition, in assay [6], the vesicle binding response was 186% (inactive). For the same molecule, the results for the inhibition in [7], in assay [11] and in assay [15] were -16.4% (inactive), 7.17% (inactive) and 3% (inactive), respectively. The superoxide response (% of plate) in [8] is 108% (inactive). In addition, in assay [9], the aptamer binding inhibition is 4% (inactive). The response is -23% (inactive) in [10] and 2.59% (inactive) in [12]. The binding (% of control) in [13] is 103% (inactive). The efflux inhibition (fraction of control) in assay [14] is -0.04 (inactive). Moreover, the differentiation response in assay [16] was 2.89% (inactive).

With `Cc1cc(C)nc(NS(=O)(=O)c2ccc(N)cc2)n1`, the percent of DMSO control GFP in assay [1] is 108% (inactive). The GFP response vs DMSO in [2] was 98.3% (inactive); in assay [4] it was 90.1% (inactive). Further, in assay [3], the percent response of DMSO control is 116% (inactive). Besides, the GFP response, % of DMSO in assay [5] was 104% (inactive). Further, the double positive events in assay [6] was found to be 65.7%. Further, in assay [6], the vesicle binding response is 216% (inactive). Moreover, the inhibition was -5.64% (inactive) in assay [7], -9.4% (inactive) in [11] and -1% (inactive) in assay [15]. Also, the superoxide response (% of plate) in assay [8] is 95.6% (inactive). Further, the aptamer binding inhibition in assay [9] was 1% (inactive). Further, the response is -4.61% (inactive) in [10] and -1.72% (inactive) in [12]. The binding (% of control) in assay [13] is 90.1% (inactive). Further, the efflux inhibition (fraction of control) in [14] is 0.11 (inactive). Further, in assay [16], the differentiation response is 6.11% (inactive).
